Compound activity (PubChem)
IL-1B inflam inh = inhibitors of inflammasome signaling (IL-1 beta secretion) | THP-1 LPS/ATP IL-1B secretion, AlphaLISA, 16 h; active compounds read low | activity change, % at 57.5 µM | actives 4.7% (n = 360,000); in the data active = activity change below about -50%; inconclusive = mostly about -30% to -49%
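Secreted IL-1B measured by AlphaLISA bead assay after 16 h compound exposure of THP-1 cells; compounds (final up to 57.5 uM) added 1 h before LPS (250 ng/mL) and ATP (1.25 mM) stimulation; lower signal means less secretion.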
DT40 TDP1 no CPT = qHTS for Inhibitors of human tyrosyl-DNA phosphodiesterase 1 (TDP1): qHTS in cells in absence of CPT; DT40 Tdp1-/- hTDP1 cells, no CPT, ATP luminescence, 48 h; Potency, µM (titrated, usually from 46.2 µM), inactives show top-dose activity change, negative = growth inhibition, hits mostly inhibitors; actives 15% (n = 420,000); AID 686978, 2013; also: potency is read from the fitted curve at half-maximal effect; nearly all actives have a fitted effect of over 55% in size
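A cellular qHTS used chicken DT40 cells lacking endogenous Tdp1 but carrying stably transfected human TDP1. Compounds were applied without camptothecin, and cell growth kinetics were judged by ATP-dependent luminescence after ≥48 hr.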
HT1080 IDH1KD tx = toxicity to HT-1080 IDH1 knockdown cells (counter line) | AID 686971 | Potency, µM (titrated, usually from 46.1 µM), for inactives: at the highest dose activity, negative = toxicity, hits mostly cytotoxic | actives 2% (n = 360,000) | HT-1080 IDH1 knockdown viability, ATP luminescence, 48 h;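 also: potency is read from the fitted curve at half-maximal effect; 0% = DMSO wells and -100% = cell-free medium wells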
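IDH1KD HT-1080 cells, 750/well, RPMI + 5% FBS; compound pinned after 2 h settling; 48 h, 37 °C; CellTiter-Glo luminescence; % activity normalised to DMSO and no-cell wells; curves fitted, classed by r2 and efficacy.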
TDP1 cell CPT = growth inhibition of DT40 Tdp1-/-;hTDP1 cells with camptothecin (screen for TDP1 inhibitors); actives 12% (n = 420,000); AID 686979; Potency, µM (top dose mostly 46.2 µM), for inactives: at the highest dose activity change, negative = growth inhibition, hits mostly inhibitors; chicken DT40 Tdp1-/-;hTDP1 cells + 20 nM CPT, ATP luminescence, 48 h; also: potency is read from the fitted curve at half-maximal effect; nearly all actives have a fitted effect of over 55% in size
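Chicken DT40 Tdp1-/- cells stably complemented with human TDP1 were seeded at 400 cells/well in medium containing 20 nM camptothecin, exposed to pin-transferred compounds, and grown at 37 °C for at least 48 hr. Viability was read as ATP luminescence.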
HT1080NT lethal = kills 2HG-producing HT-1080-NT fibrosarcoma cells; actives 1.6% (n = 360,000); Potency, µM (series often up to 46.1 µM), for inactives: at the top dose activity, negative = less viability, actives largely listed as cytotoxic; AID 686970; HT-1080-NT fibrosarcoma viability, CellTiter-Glo ATP luminescence, 48 h;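 also: NT is the 2HG producing partner of a matched IDH1 knockdown line; potency is read from the fitted curve at half-maximal effect; 0% = DMSO-treated cells and -100% = media-only wells without cells; nearly all actives have a fitted effect of over 55% in size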
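Viability of the 2HG-overproducing fibrosarcoma line after 48 hours of compound exposure at 37 degrees C was determined by luminescence with CellTiter-Glo, and concentration-effect curves were then fitted and categorized.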
An asterisk follows results filed as active. Rows were chosen to be rich in hits. Some 19% of all compounds tested hit in one or more screens of this group. Unless noted, calls follow the shape of the dose curve; as a rule, active = well fitted curve in the direction sought with a large enough effect; inconclusive = small, poorly fitted or top-dose-only effect, or another doubt; inactive = no such curve, though single readings can be large; an effect the other way counts as inactive or inconclusive. Unless noted, % is scaled to controls: 0 for no effect and ±100 for the full control effect.

O=C(COc1cccc(Cl)c1)N1CCN(CCc2ccncc2)CC1 was read as DT40 TDP1 no CPT -0.9% and TDP1 cell CPT -22.7%.
`O=C(c1cc(Cl)cc(Cl)c1)N1Cc2ccccc2-n2nncc2C1` gave IL-1B inflam inh 21.3, DT40 TDP1 no CPT inconclusive, HT1080 IDH1KD tx 2.6%, TDP1 cell CPT inconclusive and HT1080NT lethal -7.1%.
Cc1cc(C)c(-c2csc(NC(=O)COC(=O)c3ccc4c(c3)OCO4)n2)c(C)c1 was read as IL-1B inflam inh -5.0, DT40 TDP1 no CPT 25.9µM*, HT1080 IDH1KD tx 8.8%, TDP1 cell CPT inconclusive and HT1080NT lethal 14.4%.
Screening CN(C)C1CCc2[nH]c3c(F)cc(F)cc3c2C1 (configuration not stated) returned IL-1B inflam inh -8.3, DT40 TDP1 no CPT inconclusive, HT1080 IDH1KD tx -24.5%, TDP1 cell CPT 4.1% and HT1080NT lethal -17.1%.
For CCOc1c(Cl)cc(CNc2ccc(S(N)(=O)=O)cc2)cc1OC the results were IL-1B inflam inh 27.0, DT40 TDP1 no CPT 16.4µM*, HT1080 IDH1KD tx -10.9%, TDP1 cell CPT inconclusive and HT1080NT lethal -0.4%.
Screening C=CC1CN2CCC1CC2c1[nH]c2ccccc2c1CCO (configuration not stated) returned IL-1B inflam inh -27.9, DT40 TDP1 no CPT inconclusive, HT1080 IDH1KD tx 13.8%, TDP1 cell CPT -18.8% and HT1080NT lethal -2.0%.
`O=C(Nc1cc[c]([Sb](=[O])([OH])[OH])cc1)c1ccccc1` gave DT40 TDP1 no CPT -19.2% and TDP1 cell CPT -10.0%.
Cc1cccc(CCNCc2cc3cc(C)cc(C)c3[nH]c2=O)c1 was read as IL-1B inflam inh 0.0, DT40 TDP1 no CPT -24.2%, HT1080 IDH1KD tx -14.7%, TDP1 cell CPT inconclusive and HT1080NT lethal -3.6%.
For Cc1cc(C)cc(N2C(=O)NC(=O)/C(=C\C=C\c3ccco3)C2=O)c1 the results were IL-1B inflam inh -86.2*, DT40 TDP1 no CPT 5.8µM*, HT1080 IDH1KD tx inconclusive, TDP1 cell CPT 5.17µM* and HT1080NT lethal inconclusive.
`O=c1[nH]c2ccccc2n1C1CCN(C(c2cccs2)c2nnnn2-c2ccc3c(c2)OCCO3)CC1` (configuration not stated) gave IL-1B inflam inh 18.2, DT40 TDP1 no CPT 2.31µM*, HT1080 IDH1KD tx 3.26µM*, TDP1 cell CPT 2.91µM* and HT1080NT lethal inconclusive.
Screening Cn1nc(C(C)(C)C)cc1C(=O)N1CCCCC1c1cc(C(=O)Nc2ccc(F)c(Cl)c2)no1 (configuration not stated) returned IL-1B inflam inh -63.5*, DT40 TDP1 no CPT inconclusive, HT1080 IDH1KD tx inconclusive, TDP1 cell CPT 20.6µM* and HT1080NT lethal inconclusive.
C=C1CC[C@@]2(O)[C@H]3Cc4ccc(O)c5c4[C@@]2(CCN3CC2CC2)[C@H]1O5 was read as IL-1B inflam inh -0.2, DT40 TDP1 no CPT 0.6%, HT1080 IDH1KD tx 8.8%, TDP1 cell CPT 1.3% and HT1080NT lethal -15.6%.
CC(Cc1ccccc1)NC(=O)c1ccc(N)cc1 (configuration not stated) was read as IL-1B inflam inh -3.9, DT40 TDP1 no CPT -8.2%, HT1080 IDH1KD tx 10.9%, TDP1 cell CPT 8.9% and HT1080NT lethal 16.8%.
For NC1CCCCC1N=Cc1c(O)n(CCc2ccc(F)cc2)c(=O)[nH]c1=O (configuration not stated) the results were IL-1B inflam inh -5.8, DT40 TDP1 no CPT 18.4µM*, HT1080 IDH1KD tx 20.5%, TDP1 cell CPT inconclusive and HT1080NT lethal 12.4%.
For Cc1cccc(C)c1Oc1nc(-c2ccccc2)ncc1S(=O)(=O)c1ccccc1 the results were IL-1B inflam inh 2.2, DT40 TDP1 no CPT 18.4µM*, HT1080 IDH1KD tx -0.1%, TDP1 cell CPT inconclusive and HT1080NT lethal -3.2%.
COCCNC(=O)c1ccc(N2CC3CC(C2)c2cccc(=O)n2C3)c([N+](=O)[O-])c1 (configuration not stated) was read as IL-1B inflam inh 3.0, DT40 TDP1 no CPT -11.5%, HT1080 IDH1KD tx 11.7%, TDP1 cell CPT -7.9% and HT1080NT lethal inconclusive.
COc1cccc(CN(C)C(=O)c2cccc(S(=O)(=O)N3CCN(c4ccccc4)CC3)c2)c1 was read as IL-1B inflam inh -14.3, DT40 TDP1 no CPT 7.31µM*, HT1080 IDH1KD tx -20.8%, TDP1 cell CPT 11.6µM* and HT1080NT lethal -13.8%.
`CCCN1CCC[C@@H]2Cc3[nH]ncc3C[C@H]21` gave IL-1B inflam inh 1.5, DT40 TDP1 no CPT -5.1%, HT1080 IDH1KD tx -5.5%, TDP1 cell CPT -3.2% and HT1080NT lethal 1.3%.
Screening O=C1NCN(c2ccccc2)C12CCN(C(c1ccnc3ccccc13)c1nnnn1Cc1ccccc1)CC2 (configuration not stated) returned IL-1B inflam inh -51.4*, DT40 TDP1 no CPT inconclusive, HT1080 IDH1KD tx -27.7%, TDP1 cell CPT inconclusive and HT1080NT lethal inconclusive.
`O=C(Cn1cc(C(=O)c2ccccc2)c2ccccc21)Nc1ccc(Br)cc1` gave DT40 TDP1 no CPT 23.1µM* and TDP1 cell CPT inconclusive.
O=C(c1ccc(Cl)cc1)c1cn(Cc2ccccc2)c2cc3c(cc2c1=O)OCCO3 was read as DT40 TDP1 no CPT 23.1µM* and TDP1 cell CPT inconclusive.
`O=C1NCN(c2ccccc2)C12CCN(C(c1nnnn1C1CCCCC1)C1CC1)CC2` (configuration not stated) gave IL-1B inflam inh -16.4, DT40 TDP1 no CPT inconclusive, HT1080 IDH1KD tx -26.6%, TDP1 cell CPT inconclusive and HT1080NT lethal inconclusive.
O=C1CCN(C(=O)CNC(=O)Cc2ccccc2)CC1 was read as IL-1B inflam inh 16.2, DT40 TDP1 no CPT 1.2%, HT1080 IDH1KD tx 4.7%, TDP1 cell CPT 17.1% and HT1080NT lethal 5.9%.
Cc1ccc(OP2(=O)Nc3cc(C)c(C)cc3S2)cc1 (configuration not stated) was read as IL-1B inflam inh -68.8*, DT40 TDP1 no CPT inconclusive, HT1080 IDH1KD tx inconclusive, TDP1 cell CPT inconclusive and HT1080NT lethal inconclusive.
Screening O=c1[nH]c2ccccc2n1C1CCN(C(c2nnnn2-c2ccc3c(c2)OCCO3)C2CC2)CC1 (configuration not stated) returned IL-1B inflam inh -3.0, DT40 TDP1 no CPT 7.31µM*, HT1080 IDH1KD tx inconclusive, TDP1 cell CPT 13µM* and HT1080NT lethal inconclusive.
For CCCc1c(-c2ccccc2F)ncn1CCc1ccccc1OC the results were IL-1B inflam inh -69.8*, DT40 TDP1 no CPT 2.59µM*, HT1080 IDH1KD tx inconclusive, TDP1 cell CPT 3.66µM* and HT1080NT lethal inconclusive.
